Assay [1] addresses Luciferin 4-monooxygenase (Photinus pyralis) (UniProt P08659). Kind of assay: Biochemical firefly luciferase enzyme assay for NPC (AID 624030).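 Also: purified P. pyralis luciferase at 10 nM with luciferin and ATP substrate; nearly all actives have a fitted effect of over 70% in size.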 The gist of the method:
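Counter-screen for direct inhibition of the luciferase enzyme by approved-drug library compounds, run at 10 nM enzyme in 50 mM Tris acetate (final). Luminescence was read within 5 min of enzyme-buffer addition and normalized to PTC124 versus DMSO (0%).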

Assay [2] is described as follows: S16 Schwann cell PMP22 intronic element firefly luciferase assay (AID 624032). Also: nearly all actives have a fitted effect of over 30% in size. In a few lines: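 Rat S16 Schwann cells stably carrying a PMP22 intronic element-driven Fluc reporter were seeded overnight, then exposed to compounds for 24 h at 37 °C. Luminescence was normalized to PTC124 (positive control) and DMSO (0% activity).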
The test system of assay [3] is 3D7. In words: qHTS profiling for inhibitors of Plasmodium falciparum proliferation (AID 504749). Also: nearly all actives have a fitted effect of over 60% in size. Also: potency is read from the fitted curve at half-maximal effect. To be noted: P. falciparum in erythrocytes, SYBR Green DNA, 72 h; series mostly up to 28.7 µM. In a few lines:
(§1)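 Fluorescence of SYBR Green-bound parasite DNA, read at 485/535 nm, served as the growth measure. Infected erythrocytes were cultured with compound 72 h; artemisinin (0.29 uM) and DMSO wells defined the normalization range.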
On the technique in general: In qHTS, concentration-response curves come from the screen itself.

Assay [4] has as its system C2A. The description is as above. To be noted: P. falciparum in erythrocytes, SYBR Green DNA, 72 h; series mostly up to 28.7 µM. In a few lines:
as §1

The subject of assay [5] is CP191. Described as above. The following applies: P. falciparum in erythrocytes, SYBR Green DNA, 72 h; series mostly up to 28.7 µM. In a few lines:
as §1

The subject of assay [6] is CP217. The assay is described as above. The following applies: P. falciparum in erythrocytes, SYBR Green DNA, 72 h; series mostly up to 28.7 µM. In a few lines:
as §1

Assay [7] has as its system CP250. The assay is described as above. The following applies: P. falciparum in erythrocytes, SYBR Green DNA, 72 h; series mostly up to 12.8 µM. In a few lines:
as §1

The subject of assay [8] is CP252. The assay is described as above. The following applies: P. falciparum in erythrocytes, SYBR Green DNA, 72 h; series mostly up to 12.8 µM. In a few lines:
as §1

Assay [9] concerns CP256. Described as above. To be noted: P. falciparum in erythrocytes, SYBR Green DNA, 72 h; series mostly up to 28.7 µM. In a few lines: as §1
Assay [10] concerns CP260. The assay is described as above. The following applies: P. falciparum in erythrocytes, SYBR Green DNA, 72 h; series mostly up to 28.7 µM. The gist of the method: as §1
Assay [11] has as its system CP262. The description is as above. To be noted: P. falciparum in erythrocytes, SYBR Green DNA, 72 h; series mostly up to 28.7 µM. The gist of the method:
as §1

For assay [12], the system named is CP266. The assay is described as above. The following applies: P. falciparum in erythrocytes, SYBR Green DNA, 72 h; series mostly up to 12.8 µM. In a few lines: as §1
Assay [13] has as its system CP315. The assay is described as above. To be noted: P. falciparum in erythrocytes, SYBR Green DNA, 72 h; series mostly up to 28.7 µM. In a few lines: as §1
Assay [14] deals with ECU. The assay is described as above. The following applies: P. falciparum in erythrocytes, SYBR Green DNA, 72 h; series mostly up to 28.7 µM. The gist of the method:
as §1

The subject of assay [15] is FAB9. The assay is described as above. The following applies: P. falciparum in erythrocytes, SYBR Green DNA, 72 h; series mostly up to 28.7 µM. In a few lines:
as §1

Assay [16] has as its system GB4. The assay is described as above. The following applies: P. falciparum in erythrocytes, SYBR Green DNA, 72 h; series mostly up to 28.7 µM. The gist of the method: as §1
Assay [17] relates to HB3. The description is as above. To be noted: P. falciparum in erythrocytes, SYBR Green DNA, 72 h; series mostly up to 28.7 µM. In a few lines:
as §1

For assay [18], the system named is JCK. The assay is described as above. To be noted: P. falciparum in erythrocytes, SYBR Green DNA, 72 h; series mostly up to 28.7 µM. In a few lines: as §1
Assay [19] deals with N140. The assay is described as above. The following applies: P. falciparum in erythrocytes, SYBR Green DNA, 72 h; series mostly up to 28.7 µM. The gist of the method: as §1
The subject of assay [20] is P93_24. The description is as above. To be noted: P. falciparum in erythrocytes, SYBR Green DNA, 72 h; series mostly up to 28.7 µM. The gist of the method:
as §1

SMILES strings stand for the structures. Results filed as inconclusive are left out. Calls of active or inactive are those of the source. Calls follow the shape of the dose curve; as a rule, active = well fitted curve in the direction sought with a large enough effect; inconclusive = small, poorly fitted or top-dose-only effect, or another doubt; inactive = no such curve, though single readings can be large; an effect the other way counts as inactive or inconclusive.

Chain of Luciferin 4-monooxygenase (Photinus pyralis) (P08659 whole entry, looked up): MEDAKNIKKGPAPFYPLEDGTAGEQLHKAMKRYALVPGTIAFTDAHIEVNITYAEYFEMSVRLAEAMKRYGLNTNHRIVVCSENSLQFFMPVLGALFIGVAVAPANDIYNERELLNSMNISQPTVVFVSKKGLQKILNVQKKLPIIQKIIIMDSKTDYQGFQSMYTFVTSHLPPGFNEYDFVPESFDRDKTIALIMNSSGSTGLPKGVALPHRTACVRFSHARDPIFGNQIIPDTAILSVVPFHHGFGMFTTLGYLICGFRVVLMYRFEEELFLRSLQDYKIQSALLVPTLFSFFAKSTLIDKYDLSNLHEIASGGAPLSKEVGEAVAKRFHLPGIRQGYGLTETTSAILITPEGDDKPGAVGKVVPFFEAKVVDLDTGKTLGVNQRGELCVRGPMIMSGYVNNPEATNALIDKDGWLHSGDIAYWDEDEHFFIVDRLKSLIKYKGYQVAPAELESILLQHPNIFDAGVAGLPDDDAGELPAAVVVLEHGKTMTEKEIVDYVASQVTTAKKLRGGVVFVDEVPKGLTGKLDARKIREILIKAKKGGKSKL

As to `CC[C@]1(c2cccc(O)c2)CCCCN(C)C1`, the Potency entry in assay [1], in assay [2], in assay [3], in assay [4], in assay [5] and in assay [6] was “inactive” in each case. Moreover, the Potency entry in [7], in assay [8], in assay [9], in assay [10], in assay [11] and in [12] was “inactive” each time. The Potency result in [13], in [14], in [15], in assay [17], in assay [18] and in assay [20] was “inactive” each time. Besides, the Potency is 4.55 µM (active) in assay [16] and 3.98 µM (active) in [19].
For `C[C@H](NC(C)(C)C)C(=O)c1cccc(Cl)c1`, the Potency result in [1], in [2], in [3], in assay [4], in [5] and in [6] was “inactive” throughout. Further, the Potency entry in assay [7], in [8], in assay [9], in [10], in [11] and in [12] was “inactive” in each case. Also, the Potency result in assay [13], in assay [14], in assay [15], in assay [16], in assay [17] and in assay [18] was “inactive” throughout. Also, the Potency entry in assay [19] and in [20] was “inactive” each time.
As for `CN(C)C(=O)Oc1cc(OC(=O)N(C)C)cc([C@@H](O)CNC(C)(C)C)c1`, the Potency result in assay [1], in assay [2], in assay [3], in assay [4], in assay [5] and in [6] was “inactive” in each case. Also, the Potency entry in assay [7], in assay [8], in assay [9], in assay [10], in assay [11] and in [12] was “inactive” in each case. Also, the Potency result in assay [13], in assay [14], in [15], in assay [16], in assay [17] and in assay [18] was “inactive” in each case. Moreover, the Potency result in [19] and in assay [20] was “inactive” each time.

Values taken from PubChem BioAssay (NCATS).
